High-throughput results deposited in PubChem BioAssay by several laboratories.
The list is not random: actives were taken first. Their share in the collection is about 2.3%.
Calb FLC: C. albicans growth modulation with fluconazole; C. albicans CaCi-2 (fluconazole-resistant clinical isolate) + fluconazole, Alamar Blue growth, 48 h; growth inhibition, % (concentration not given with the values); hit rate 0.57% among 300,000; AID 1979;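 active = growth inhibition above about 58% in most replicates, limit read from the data, passing the limit was not always enough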;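 note: all wells also contain fluconazole at 8 µg/ml as a sub-toxic cotreatment; 0% = median of DMSO wells and 100% = median of geldanamycin control wells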
Rpn11 inh: inhibitors of human proteasome Rpn11. O00487. human 26S proteasome, Ub4-pepOG fluorescence polarization; 20S core pre-blocked with epoxomicin. inhibition, % at 20 µM. hit rate 0.59% among 360,000;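 active = inhibition at 20 µM, scaled to each plate's controls, above about 33%, limit read from the data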
Target sequence (O00487 whole entry, looked up): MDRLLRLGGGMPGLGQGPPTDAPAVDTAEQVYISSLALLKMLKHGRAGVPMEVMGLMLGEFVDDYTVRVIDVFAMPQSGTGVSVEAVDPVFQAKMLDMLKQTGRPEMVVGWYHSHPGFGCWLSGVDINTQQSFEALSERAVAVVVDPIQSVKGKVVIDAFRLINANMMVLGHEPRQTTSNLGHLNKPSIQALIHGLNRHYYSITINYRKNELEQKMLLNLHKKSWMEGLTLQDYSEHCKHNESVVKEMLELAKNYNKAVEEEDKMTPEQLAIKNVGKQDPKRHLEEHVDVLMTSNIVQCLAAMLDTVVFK
IDE cell inh: inhibits human insulin-degrading enzyme in HEK cells; inhibition, % at 5.59 µM; P14735; FAbetaB cleavage, fluorescence polarization; hit rate 0.41% among 320,000;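 active = percent inhibition above the average of all tested compounds plus 3 SD, set per screening campaign, cut at about 16% in these data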;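 note: IDE supplied by intact live HEK cells; FP after avidin binding of uncleaved biotin substrate so inhibition keeps polarization high; 0% = DMSO wells and 100% = 60 µM reference IDE inhibitor Ii1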
IDE act: activators of human insulin-degrading enzyme in cells | P14735 | HEK cells, FAbeta-B cleavage, fluorescence polarization; 0% vehicle, 100% cell-free pure enzyme wells | activation, % at 5.96 µM | hit rate 0.073% among 340,000 | AID 493087;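 active = activation above the mean of all tested compounds plus 3 SD, set per screening campaign, cut at about 17% in these data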
Rin1 Abl inh: inhibitors of human Rin1-Abl protein interaction. hit rate 0.4% among 360,000. inhibition, % at 7.35 µM. P00519+Q13671. AID 588664. TR-FRET Rin1/Abl binding, biochemical; in the data active = inhibition above about 5%, passing the limit was not always enough
TPT1 inh: inhibitors of Candida albicans tRNA 2'-phosphotransferase TPT1; recombinant caTPT1, FP RNA substrate dephosphorylation; inhibition, % at 5 µM; hit rate 0.81% among 300,000;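 active = inhibition above the mean of all tested compounds plus 3 SD, set per screening campaign, cut at about 24% in these data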;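 note: plate controls were DMSO alone for no effect and ferristatin control at 100 nM for full effect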
IDE inh confirm: confirmation of human insulin-degrading enzyme inhibitors in cells. shares compounds with IDE cell inh. HEK cells, FAbetaB cleavage, fluorescence polarization. inhibition, % at 5.59 µM. hit rate 51% among 1,200;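 active = mean inhibition across triplicate wells above the cutoff set by the earlier primary insulin-degrading enzyme screen, cut at about 16% in these data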;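 note: 0% = DMSO wells and 100% = 60 µM reference IDE inhibitor Ii1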
HEK293 tox: counter-screen for IDE inhibitors: cytotoxicity in HEK cells. shares compounds with IDE cell inh. HEK293 cytotoxicity, ATP luminescence. inhibition, % at 5.59 µM. hit rate 28% among 1,200. AID 449730; in the data active = inhibition above about 22%;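 note: 0% = vehicle wells and 100% = reference cytotoxic drug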
IDE FP artifact: counter-screen for IDE inhibitors: fluorescent artifacts; shares compounds with IDE cell inh; FP counterscreen for fluorescent artifacts, IDE probe project; IC50, µM; 30 tested, under 10 active; call rule not given here
* hit, by the source's call; u = inconclusive; x = not tested or not shown.

SMILES | Calb FLC | Rpn11 inh | IDE cell inh | IDE act | Rin1 Abl inh | TPT1 inh | IDE inh confirm | HEK293 tox | others
CCC(=O)Nc1nnc(-c2ccccn2)o1 | -3 | 3 | -4 | 6 | 2 | 3 | x | x
Cc1csc2c(N3CCN(C(=O)Nc4ccccc4)CC3)ncnc12 | 0 | -3 | 12 | -14 | 1 | -2 | x | x
CCCOc1ccc(-c2c(C(=O)N/N=C(\C)COc3ccccc3)nnn2-c2nonc2N)cc1 | -8 | -4 | 20* | -1 | 2 | 0 | 6 | 3
COc1cccc(NC(=O)CN2CCN(C(=O)c3ccco3)CC2)c1 | 3 | -5 | 6 | 2 | -1 | 0 | x | x
CCCCCCc1cc2cc(/C(N)=N/NC(=O)c3ccncc3)c(=O)oc2cc1O | x | x | 29* | -36 | 2 | x | 97* | 16
COc1cccc(C(=O)/C=C/Nc2ccc(S(=O)(=O)Nc3cc(OC)nc(OC)n3)cc2)c1 | -32 | 9 | 4 | 0 | 2 | 1 | x | x
c1ccc(Oc2nc(N3CCOCC3)nc(N3CCOCC3)n2)cc1 | u | 5 | 1 | -3 | 1 | 0 | x | x
Cc1oc(C)c2c(=O)ccc3c(c12)OC(N)=C(C#N)C3c1ccccc1 (stereo not drawn) | 16 | x | 15 | -17 | -3 | 4 | x | x
CCOC(=O)N1CCN(S(=O)(=O)N2CCCC(C(=O)NC(C)c3ccccc3)C2)CC1 (stereo not drawn) | -6 | 1 | 18* | -1 | 3 | 1 | 7 | 10
C=CCNc1ncnc2c1[nH]c1ccc(Cl)cc12 | 48 | 3 | 30* | -30 | -1 | 1 | 13 | 47*
N#CC1=C(N)NC(=S)C(C(N)=O)C1c1ccccc1F (stereo not drawn) | 0 | 2 | 27* | -8 | 1 | -5 | 11 | 6
O=C(NCCS(=O)(=O)N1CCN(c2ccccc2F)CC1)c1cc(=O)c2ccccc2o1 | -11 | 0 | -1 | 3 | 0 | -1 | x | x
CCn1c(SCC(=O)Nc2nc(-c3ccc(C)cc3)cs2)nnc1-c1ccccc1O | 0 | 2 | 6 | -7 | 2 | -2 | x | x
CCCOc1ccc(-c2nn(-c3ccccc3)cc2/C=C2\SC(N)=NC2=O)cc1 | -13 | 13 | -1 | -3 | 0 | -1 | x | x
COc1cc(NC(=O)c2ccc([N+](=O)[O-])o2)ccc1NC(=O)c1ccco1 | x | -1 | 5 | 4 | -1 | -3 | x | x
Cc1ccc(S(=O)(=O)Nc2ccc3oc(=O)sc3c2)c(C)c1 | 14 | 5 | 18* | -3 | 1 | -4 | 7 | 4
CC(C)(C)C(=O)N1CCN(c2ccnc3cc(Cl)ccc23)CC1 | 0 | -1 | 34* | -23 | -2 | 3 | 17* | 16
Cc1cc(=O)n(-c2ccc(O)cc2)[nH]1 | 6 | -4 | 4 | 3 | 3 | -1 | x | x
Fc1ccccc1-c1nc(-c2ccncc2)no1 | -6 | 2 | 0 | -5 | -1 | -1 | x | x
COc1cccc(NC(=O)CN2C(=O)CSc3ccc(S(=O)(=O)N4CCOCC4)cc32)c1 | -8 | -2 | -1 | 4 | 6 | 0 | x | x
COC(=O)c1ccc(NC(=S)Nc2ccccc2)cc1 | 16 | -2 | 4 | 2 | -3 | -2 | x | x
O=C(c1ccco1)N1CCN(c2ccnc3cc(Cl)ccc23)CC1 | 30 | -1 | 26* | -17 | -2 | 2 | 18* | 14
COc1ccc(OC)c(-c2cc(C(=O)Nc3ccccc3C(N)=O)c3ccccc3n2)c1 | 1 | -13 | 7 | x | -8 | -4 | x | x
Cc1onc(-c2ccccc2)c1C(=O)NC(=S)NNC(=O)c1ccncc1 | 2 | 8 | 3 | 0 | -2 | 0 | x | x
NC(=O)c1ccc(NCCc2ccco2)cc1 | x | -8 | x | x | 0 | x | x | x
SMILES | Calb FLC | Rpn11 inh | IDE cell inh | IDE act | Rin1 Abl inh | TPT1 inh | IDE inh confirm | HEK293 tox | others
O=C(CSc1nnc(CCCOc2ccc(Cl)cc2Cl)o1)Nc1ccc(C(=O)O)cc1 | 1 | -6 | 18* | 2 | 1 | -1 | 6 | 7
CCOCCCNc1ncnc2c1[nH]c1ccccc12 | x | -4 | 21* | -7 | 0 | -1 | 8 | 38*
COc1ccc(N(C(=O)C2COc3ccccc3O2)C(C(=O)NC2CCCCC2)c2ccccc2)cc1OC (stereo not drawn) | 40 | 2 | 3 | 3 | -1 | 0 | x | x
O=c1oc2cc(O)ccc2cc1-c1nc2c(s1)CCc1ccccc1-2 | x | -29 | 128* | 31* | -4 | 19 | 26* | 16
N#CC1=C(N)Oc2cc(O)ccc2C1c1cccnc1 (stereo not drawn) | 13 | 6 | 82* | -35 | 4 | 8 | 14 | 7
CCC(C)NC(=O)C1CCC(CNS(=O)(=O)c2ccc3c(c2)N(C(C)=O)CCO3)CC1 (stereo not drawn) | -1 | -5 | 3 | 3 | 3 | 0 | x | x
O=C(CC(c1ccccc1)c1cc(Br)ccc1O)N1CCCCC1 (stereo not drawn) | -1 | -4 | -3 | 1 | -2 | 0 | x | x
CCOC(=O)c1c(C)n(-c2ccc(C)cc2)c2ccc(OCC(O)CNCCCO)cc12 (stereo not drawn) | 16 | 10 | 17* | -15 | 3 | -1 | 10 | 16
CCCNC(=O)Cn1sc2nc(C)cc(C)c2c1=O | -7 | 4 | 40* | -48 | -2 | 5 | 14 | 42*
NC(=S)N/N=C\c1ccc(-c2cccc(Cl)c2Cl)o1 | -7 | 35 | 27* | -29 | -3 | 3 | 3 | 28*
O=c1[nH]c2cc(Br)cnc2nc1/C=C(\O)c1ccc(F)cc1 | 54 | 12 | 26* | -50 | -4 | 19 | 65* | 13
O=C(N/N=C/C=C/c1ccco1)c1ccncc1 | -15 | 0 | 0 | -3 | -4 | -1 | x | x
CCOc1ccc(NC(=O)CSc2nc3c(c(=O)n2C)SC(C)C3)cc1 (stereo not drawn) | x | -6 | 16* | -35 | 0 | -1 | 11 | 17
O=C(O)CC12CC3CC(C1)CC(n1ncc(NCc4ccc(F)cc4Cl)c(Cl)c1=O)(C3)C2 | 27 | 2 | 28* | -15 | 2 | 3 | 21* | 5
Cc1ccc(C(=O)/C=C/N(C)C)o1 | 2 | -3 | 6 | 7 | -1 | 7 | x | x
